Data from PubChem BioAssay (NCATS).
Inconclusive results are not listed. Active and inactive are the calls of the source. The call rests on the fitted dose curve; in most records, active means well fitted inhibition curve with a large enough effect; inconclusive means small, poorly fitted or top-dose-only effect; inactive means no such curve, though single readings can be large or run the other way.

biological target: Retinal dehydrogenase 2 (Homo sapiens) (UniProt O94788); test: qHTS for Inhibitors of the Aldehyde Dehydrogenase Family (ALDH1A2) Confirmation screens (AID 2061314); conditions: ALDH1A2 enzyme inhibition qHTS confirmation; series mostly up to 45.9 µM; further: nearly all actives have a fitted effect of over 65% in size

Potency, inactive:
COc1ccccc1CCNc1ncnc2c1nnn2C
CCc1cnc2c(c1SCc1ccccc1C)c(=O)n(C)c(=O)n2C
COc1cc(C(=O)NCC(c2ccco2)S(=O)(=O)c2ccccc2)cc(OC)c1OC (stereo not given)
COc1ccc(NC(=O)c2ccco2)cc1NC(=O)c1ccccc1[N+](=O)[O-]
Cc1ccc(-n2c(-c3cccc(C)c3)nc3c(cnn3-c3ccccc3)c2=O)cc1
COc1ccc(N(C)C(=O)c2cn(C)c(=O)c3cc(OC)c(OC)cc23)cc1
CCc1c(-c2ccccc2)nc2ccccc2c1C(=O)NC(C)c1ccccc1 (stereo not given)
CCn1cc(C(=O)N(C)c2cc(C)ccc2C)c2cc(OC)c(OC)cc2c1=O
COc1ccc(S(=O)(=O)N2CCC(N(C(=O)C3CC3)C3CCOCC3)CC2)cc1
Cc1ccc2cccc(NC(=O)COc3ccccc3[N+](=O)[O-])c2n1
COc1ccc(S(=O)(=O)N2CCCCC2)cc1C(=O)Nc1cccc(C(F)(F)F)c1
COC(=O)c1ccccc1NC(=O)CCCS(=O)(=O)c1nc(-c2ccccc2OC)cc(C(F)(F)F)n1
Cc1ccc(-c2nnc3ccccc3c2C(=O)Nc2cccc(C(F)(F)F)c2)cc1
COc1ccccc1Cc1nc2ccccc2nc1SCC(=O)Nc1c(C)cccc1C
O=C(COc1ccccc1-c1nc(-c2ccccc2)no1)Nc1cccc([N+](=O)[O-])c1
COc1ccc(S(=O)(=O)NCC(c2ccc(N(C)C)cc2)N2CCOCC2)cc1 (stereo not given)
CC(=O)c1cccc(NC(=O)c2ccc(Cl)c(S(=O)(=O)N3CCOCC3)c2)c1
Cc1cc(C)n2nc(CNS(=O)(=O)c3ccc(Cl)cc3)nc2n1
NS(=O)(=O)c1ccc(-n2nc(-c3ccncc3)nc2C2CCOC2)cc1 (stereo not given)
COCCn1cnnc1CN(C)C(=O)c1ccc2nc(C)cn2c1
O=C(NCC(=O)N1CCOCC1)c1cccc(-c2ccc(C(F)(F)F)cc2)c1
Fc1cc(F)cc(Cc2nc3nccc(-c4cccnc4)n3n2)c1
O=c1c2nc(OCc3ccc(F)cc3)ccc2ncn1C1CC1
CCOC(=O)c1ccccc1NC(=O)c1cnc(N2CCOCC2)c2ccccc12
Cc1cccn2c(=O)c3cc(C#N)c(=O)n(-c4nnc(SCc5ccc(Cl)cc5)s4)c3nc12
Cn1cnc(S(=O)(=O)N2CCC(C(=O)Nc3ccc(OC(F)(F)F)cc3)CC2)c1
COC(=O)c1cc(C)nc2c1c(=O)nc(SCc1ccccc1Cl)n2C1CC1
CN(CC1(CO)CC1)c1nccc(CCC(F)(F)F)n1
COc1ccc(-c2nocc2CCC(=O)NCCc2ccc(S(N)(=O)=O)cc2)cc1
COCC1CN(Cc2ccc(C(F)(F)F)cc2)CC12CCNCC2 (stereo not given)
Cn1c(=O)n([C@H]2CCCN(C(=O)c3cccnc3)C2)c2ncccc21
COc1ccccc1C(=O)Nc1cc(-c2cccc(Br)c2)nn1-c1ccccc1
CC[C@H]1CN(C(=O)Nc2cccc(C(F)(F)F)c2)CC[C@H]1CC(=O)N(C)CCC#N
COc1ccc(-c2cc(C(=O)NCCc3ccc(OC)c(OC)c3)c3ccccc3n2)cc1
Cc1ccccc1NC(=O)CSc1nc2ccccc2c2nc(CCn3cncc3C)nn12
CC(Cn1cncn1)NC(=O)c1cccc(S(=O)(=O)N2CCOCC2)c1 (stereo not given)
COc1ccc(S(=O)(=O)N2CCOC[C@H](Oc3ccc(C(F)(F)F)cc3)C2)cc1
CCc1nn(-c2ccccc2)c(Oc2cccc(C)c2)c1CCC(=O)N1CCOCC1
COCCNC(=O)CNC(=O)c1ccc(-c2cccc(C(F)(F)F)c2)cc1
CCOc1ccccc1NC(=O)c1cnc(N2CCOCC2)c2ccccc12
